Only some compounds are listed: those with a hit (about 2.9% of all), similar ones and a draw of the others.
ERa SRC1 pot: ER-alpha (human) coactivator binding potentiation; P03372; TR-FRET ERalpha-LBD/SRC-Cy5 coactivator binding, 2 h; 100 = basal binding, no effect; coactivator binding (% of control), % at 25.6 µM; 86,000 compounds, 1.3% hits; AID 639; in the data active = activity above about 200%;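 also: binding measured in presence of low estradiol as agonist stimulus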
F-actin modifier: alters cytoskeleton assembly in HUVEC cells | HUVEC TNFa F-actin phalloidin imaging, high content | inhibition, % at 2 µM | 91,000 compounds, 0.18% hits;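 active = inhibition above the batch mean plus 3 SD and confirmed as a hit by visual image inspection, cut at about 30% in these data, passing the limit was not always enough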
Candida biofilm: kills Candida albicans biofilms. C. albicans biofilm + clotrimazole, Alamar Blue. inhibition, % at 6 µM. 85,000 compounds, 0.14% hits. AID 834;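 active = inhibition above 20%; inactive = inhibition below 20%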;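 also: preformed 24 hr biofilms exposed to compound for 48 hr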
E-sel TNF inh: TNF alpha driven E-selectin expression inhibition; HUVEC TNFa-induced E-selectin immunofluorescence, high content; inhibition, % at 2 µM; AID 1246; 120,000 compounds, 0.71% hits;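 active = inhibition above the batch mean plus 3 SD, and confirmed as a hit on visual image review, cut at about 43% in these data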
ERa coact inh: blocks coactivator binding to human estrogen receptor alpha; TR-FRET ER-alpha LBD / SRC-1 peptide, estradiol-bound; inhibition, % at 25.6 µM; 86,000 compounds, 1.7% hits; AID 629; in the data active = inhibition above about 50%
ERb coact inh: ER-beta (human) coactivator binding inhibition | inhibition, % at 25.6 µM | Q92731 | 86,000 compounds, 1.3% hits | TR-FRET ER-beta LBD / SRC1-Cy5 peptide binding; receptor agonist-loaded with 1 µM estradiol;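 active = compounds whose percent inhibition of the receptor-coactivator binding signal exceeds about 50% in the single-dose screen, limit read from the data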
Target sequence (Q92731 whole entry, looked up, the tested form may be a part): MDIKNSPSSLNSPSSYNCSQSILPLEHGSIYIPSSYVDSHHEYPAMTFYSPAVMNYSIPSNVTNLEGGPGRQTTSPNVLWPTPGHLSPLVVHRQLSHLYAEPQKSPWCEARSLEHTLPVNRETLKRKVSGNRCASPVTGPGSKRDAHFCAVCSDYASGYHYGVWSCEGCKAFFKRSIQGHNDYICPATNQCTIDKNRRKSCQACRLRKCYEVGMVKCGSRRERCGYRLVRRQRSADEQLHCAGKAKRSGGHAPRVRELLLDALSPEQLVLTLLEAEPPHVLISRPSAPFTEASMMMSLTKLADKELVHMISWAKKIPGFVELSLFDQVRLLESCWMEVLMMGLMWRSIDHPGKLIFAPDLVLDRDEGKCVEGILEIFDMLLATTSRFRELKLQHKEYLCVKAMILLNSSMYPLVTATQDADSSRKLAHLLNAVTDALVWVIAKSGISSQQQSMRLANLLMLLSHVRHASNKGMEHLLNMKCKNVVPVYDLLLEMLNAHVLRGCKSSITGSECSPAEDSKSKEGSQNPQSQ
A number is an active result; n = inactive; x = no result shown; [ ] = remark or other dose.

SMILES	ERa SRC1 pot	F-actin modifier	Candida biofilm	E-sel TNF inh	ERa coact inh	ERb coact inh
CCOc1ccc2nc(SCC(=O)c3ccc(C)s3)sc2c1	221	n	n	n	n	n
COc1ccc(-c2nc3cc(NC(=O)Cc4ccc(OC)c(OC)c4)ccc3o2)cc1	273[fluorescence artefact?]	x	n	n	n	n
COc1ccccc1NC(=O)C1=C(C)NC(SCC(=O)c2ccccc2)=C(C#N)C1c1ccco1 (stereo not given)	278[fluorescence artefact?]	n	n	n	n	n
O=C(N/N=C/C1C(c2ccccc2)C1(Cl)Cl)c1cccc(Br)c1 (stereo not given)	x	n	x	n	x	x
COc1cc(NCCCC(C)N)c2ncccc2c1 (stereo not given)	n	x	n	n	70[fluorescence artefact?]	90[fluorescence artefact?]
Cc1ccc(N2CCN(c3cc(C)nc4c5c(C)cc(C)nc5nn34)CC2)cc1	n	x	n	x	n	n
O=C(COC(=O)/C=C/c1ccc(Cl)cc1Cl)NCc1ccco1	x	x	x	n	x	x
C=CCn1c(COc2ccccc2)nnc1SCC(=O)O	n	n	n	62	n	n
CCOC(=O)c1ccc(NC(=O)CN2C(=O)CSC2=O)cc1	n	n	n	n	n	n
O=C(Nc1nccs1)C1CCCN(S(=O)(=O)c2cccnc2)C1 (stereo not given)	n	n	n	n	n	n
CCOC(=O)c1c(NC(=O)CN2CCOCC2)sc(C(=O)NC)c1C	x	n	x	n	x	x
O=C1C2C3C=CC(C3)C2C(=O)N1CNc1ccc(O)cc1 (stereo not given)	n	x	n	x	61[fluorescence artefact?]	87[fluorescence artefact?]
C/C(=N\NC(=O)c1cc(-c2ccncc2)nc2ccccc12)c1ccc(OC(F)F)cc1	x	x	x	n	x	x
Cc1ccc(C)c(NC(=O)CN(C)C(=O)/C=C/c2ccco2)c1	x	x	x	n	x	x
CSc1ccc(Cl)c(C(=O)OCC(=O)NCc2ccco2)c1	n	n	n	x	52[fluorescence artefact?]	n
CCOc1ccc2nc(NCCNC(=O)Nc3ccccc3)c(C#N)cc2c1	n	n	n	x	n	n
Clc1cccc(CSc2nnc(-c3sccc3-n3cccc3)o2)c1	x	x	x	82	x	x
O=C(Cc1cccc2ccccc12)N/N=C/c1ccc(OC(=O)/C=C/c2ccco2)cc1	n	n	n	n	65[fluorescence artefact?]	n
CCC(C(=O)OCC(=O)Nc1cc(Cl)cc(Cl)c1)c1ccccc1 (stereo not given)	x	x	x	n	x	x
O=C(NC1=NCCS1)c1ccccc1OCc1ccc(F)cc1	x	x	x	n	x	x
COc1ccc(-n2nc3c(c2NC(=O)c2cc4ccccc4oc2=O)CS(=O)(=O)C3)cc1	n	x	n	x	63	66[fluorescence artefact?]
Cc1ccccc1Nc1nc(N)nc(CSc2nc3ccccc3c(=O)n2CCCO)n1	n	x	n	n	n	n
CCOC(=O)C1=C(c2ccccc2)NC(SCC(=O)NC2CCCCC2)=C(C#N)C1c1ccco1 (stereo not given)	364[fluorescence artefact?]	n	n	n	n	n
COC(=O)C(C(=O)NCC1CCCO1)C1CCCC1 (stereo not given)	n	n	n	n	n	n
Cn1c(=O)[nH]c(=O)c2c1nc1n2CCCN1CCc1ccccc1	n	n	n	n	65	62
SMILES	ERa SRC1 pot	F-actin modifier	Candida biofilm	E-sel TNF inh	ERa coact inh	ERb coact inh
O=C(/C=C/c1c(Cl)cccc1Cl)n1cccn1	n	n	n	n	n	n
COc1ccc(S(=O)(=O)Cc2ccc(C(=O)N3CCc4ccccc4C3)o2)cc1	n	n	n	x	n	n
CCNC(=O)CSc1ncnc2sccc12	n	n	n	n	66[fluorescence artefact?]	n
CCCCSc1cnn(-c2ccccc2)c(=O)c1SCCCC	202	n	n	n	n	n
O=C(CCCCCn1c(=S)[nH]c2ccc(Br)cc2c1=O)NCC1CCCO1 (stereo not given)	n	n	n	n	52.1[fluorescence artefact?]	n
O=C(CN1C(=O)COc2ccccc21)N1CCc2ccccc2C1	n	n	n	n	n	n
CCOC(=O)c1c(C)nc2ccc(C)cn12	n	n	n	n	n	n
COc1ccc(CCNc2oc(COc3ccccc3F)nc2C#N)cc1	n	62	n	x	n	n
Cc1cc(C)cc(OCc2nc3ncc(Br)cc3[nH]2)c1	333[fluorescence artefact?]	n	n	n	57	n
Cc1ccc(S(=O)(=O)c2nc(-c3ccc(F)cc3)oc2SCC(=O)NCC2CCCO2)cc1 (stereo not given)	310[fluorescence artefact?]	n	n	n	n	n
O=C(/C=C/c1cccc(Cl)c1)N1CCC(Cc2ccccc2)CC1	x	x	x	n	x	x

Screens (PubChem BioAssay)
